# Assay results taken from the supplement of paper PMC6411743.
# ± gives the standard deviation of the averaged measurements. Of roughly 6,200 targets only a part is listed; those with the largest changes were picked by preference.
# How the values were obtained:
# Experiment in all cases: NP40-soluble protein abundance relative to vehicle (solubility fold change) (ratio); higher = more soluble protein in presence of AMP-PNP
# KIAA0319L = target: T1, KIAA0319L (UniProt Q8IZA0)
# T1 sequence (whole entry): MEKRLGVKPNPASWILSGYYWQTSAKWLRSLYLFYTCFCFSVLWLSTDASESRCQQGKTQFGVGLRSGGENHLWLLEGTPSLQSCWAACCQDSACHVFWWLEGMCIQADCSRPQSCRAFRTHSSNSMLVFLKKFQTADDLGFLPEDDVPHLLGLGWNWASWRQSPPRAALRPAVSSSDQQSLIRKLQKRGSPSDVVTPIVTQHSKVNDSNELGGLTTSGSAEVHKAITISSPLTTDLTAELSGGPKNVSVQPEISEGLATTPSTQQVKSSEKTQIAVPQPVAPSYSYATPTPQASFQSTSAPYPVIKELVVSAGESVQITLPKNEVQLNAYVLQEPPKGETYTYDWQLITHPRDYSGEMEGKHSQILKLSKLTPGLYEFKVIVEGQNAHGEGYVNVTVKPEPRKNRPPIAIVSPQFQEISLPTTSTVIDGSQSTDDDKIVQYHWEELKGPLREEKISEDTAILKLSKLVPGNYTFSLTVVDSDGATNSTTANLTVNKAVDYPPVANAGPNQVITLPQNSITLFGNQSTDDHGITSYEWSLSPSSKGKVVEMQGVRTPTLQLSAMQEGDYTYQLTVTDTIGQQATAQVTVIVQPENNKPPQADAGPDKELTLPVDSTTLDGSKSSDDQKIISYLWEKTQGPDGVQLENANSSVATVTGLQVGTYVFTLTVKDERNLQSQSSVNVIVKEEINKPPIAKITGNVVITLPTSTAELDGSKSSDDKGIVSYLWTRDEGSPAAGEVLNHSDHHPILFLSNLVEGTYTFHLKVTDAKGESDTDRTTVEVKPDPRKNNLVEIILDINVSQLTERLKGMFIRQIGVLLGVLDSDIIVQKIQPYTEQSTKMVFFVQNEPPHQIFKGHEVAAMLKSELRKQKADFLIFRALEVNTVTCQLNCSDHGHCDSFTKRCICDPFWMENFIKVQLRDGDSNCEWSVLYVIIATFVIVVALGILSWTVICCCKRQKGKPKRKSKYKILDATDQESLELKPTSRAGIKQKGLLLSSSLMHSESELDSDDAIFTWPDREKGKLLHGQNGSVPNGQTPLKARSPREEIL
# In short: (§1)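 Values are fold changes against the detergent-processed vehicle, based on vsn-normalised intensities. Jurkat crude lysate was treated at eight concentrations from 0.1 to 10 mM (10 min at room temperature, then 3 min at 37 °C), solubilised with 0.8% NP40 and benzonase, ultracentrifuged and analysed by TMT-labelled LC-MS/MS over three independent experiments.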
# NUFIP2 = target: T2, NUFIP2 (UniProt Q7Z417)
# T2 sequence (whole entry): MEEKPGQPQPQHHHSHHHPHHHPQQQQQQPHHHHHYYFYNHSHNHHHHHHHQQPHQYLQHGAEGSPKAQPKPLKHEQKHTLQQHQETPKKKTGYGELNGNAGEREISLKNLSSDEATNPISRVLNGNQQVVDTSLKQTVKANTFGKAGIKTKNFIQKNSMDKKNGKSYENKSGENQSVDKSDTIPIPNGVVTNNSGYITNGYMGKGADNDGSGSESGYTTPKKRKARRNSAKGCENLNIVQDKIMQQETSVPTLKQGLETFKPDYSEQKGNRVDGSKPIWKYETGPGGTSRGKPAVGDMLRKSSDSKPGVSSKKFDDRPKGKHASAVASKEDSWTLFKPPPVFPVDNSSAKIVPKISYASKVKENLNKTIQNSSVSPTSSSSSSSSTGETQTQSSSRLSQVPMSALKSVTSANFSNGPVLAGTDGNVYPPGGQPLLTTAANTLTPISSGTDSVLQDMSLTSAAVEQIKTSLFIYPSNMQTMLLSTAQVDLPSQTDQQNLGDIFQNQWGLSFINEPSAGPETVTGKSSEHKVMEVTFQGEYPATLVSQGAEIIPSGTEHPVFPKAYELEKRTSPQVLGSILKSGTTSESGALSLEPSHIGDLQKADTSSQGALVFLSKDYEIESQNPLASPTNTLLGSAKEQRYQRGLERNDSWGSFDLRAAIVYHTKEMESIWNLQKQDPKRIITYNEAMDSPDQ
# In short: as §1
# PINX1 = target: T3, PINX1 (UniProt Q96BK5)
# T3 sequence (whole entry): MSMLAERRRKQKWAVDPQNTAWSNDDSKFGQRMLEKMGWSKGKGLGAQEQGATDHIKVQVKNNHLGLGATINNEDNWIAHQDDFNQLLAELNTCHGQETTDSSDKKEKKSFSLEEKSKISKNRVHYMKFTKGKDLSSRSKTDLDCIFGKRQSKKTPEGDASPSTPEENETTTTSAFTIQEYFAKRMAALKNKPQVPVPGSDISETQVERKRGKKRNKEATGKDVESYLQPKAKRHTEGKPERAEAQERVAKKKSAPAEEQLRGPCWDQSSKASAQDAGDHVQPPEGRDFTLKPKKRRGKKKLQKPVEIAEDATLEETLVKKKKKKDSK
# In short: as §1
# TTF1 = target: T4, TTF1 (UniProt Q15361)
# T4 sequence (whole entry): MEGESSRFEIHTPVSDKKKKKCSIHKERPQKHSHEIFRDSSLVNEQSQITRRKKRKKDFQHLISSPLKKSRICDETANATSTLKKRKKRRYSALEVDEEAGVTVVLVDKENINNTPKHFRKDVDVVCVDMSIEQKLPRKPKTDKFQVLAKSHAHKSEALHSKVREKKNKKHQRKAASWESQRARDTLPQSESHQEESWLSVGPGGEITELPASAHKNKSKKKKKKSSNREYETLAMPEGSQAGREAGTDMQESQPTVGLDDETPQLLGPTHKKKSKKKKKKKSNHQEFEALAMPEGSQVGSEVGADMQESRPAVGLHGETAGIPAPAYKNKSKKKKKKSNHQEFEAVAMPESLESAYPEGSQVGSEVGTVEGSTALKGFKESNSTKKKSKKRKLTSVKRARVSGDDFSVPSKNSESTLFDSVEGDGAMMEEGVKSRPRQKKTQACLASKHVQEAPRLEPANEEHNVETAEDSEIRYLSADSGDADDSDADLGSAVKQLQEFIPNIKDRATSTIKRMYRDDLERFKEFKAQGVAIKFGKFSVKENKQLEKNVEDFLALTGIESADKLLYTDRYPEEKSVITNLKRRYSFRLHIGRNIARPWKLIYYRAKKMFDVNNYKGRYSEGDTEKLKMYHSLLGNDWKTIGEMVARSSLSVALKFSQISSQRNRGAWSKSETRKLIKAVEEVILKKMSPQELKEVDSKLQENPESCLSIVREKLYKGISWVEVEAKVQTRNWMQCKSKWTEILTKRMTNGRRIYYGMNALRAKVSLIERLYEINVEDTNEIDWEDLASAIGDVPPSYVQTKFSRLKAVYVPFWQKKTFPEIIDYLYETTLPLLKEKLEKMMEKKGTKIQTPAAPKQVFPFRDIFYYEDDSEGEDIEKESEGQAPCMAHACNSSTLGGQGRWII
# In short: as §1
# UniProt Q147X3|Q147X3-2 = target: T5, UniProt Q147X3|Q147X3-2
# T5 sequence (whole entry): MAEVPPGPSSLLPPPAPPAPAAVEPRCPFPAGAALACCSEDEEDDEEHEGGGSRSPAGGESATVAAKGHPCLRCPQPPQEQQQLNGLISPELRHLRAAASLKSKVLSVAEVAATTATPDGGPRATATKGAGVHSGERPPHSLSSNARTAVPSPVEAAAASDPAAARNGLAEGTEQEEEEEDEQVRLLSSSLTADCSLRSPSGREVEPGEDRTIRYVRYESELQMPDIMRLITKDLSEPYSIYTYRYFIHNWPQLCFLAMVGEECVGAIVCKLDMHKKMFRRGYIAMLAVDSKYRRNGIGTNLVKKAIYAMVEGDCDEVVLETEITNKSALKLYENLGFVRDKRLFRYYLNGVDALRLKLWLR
# In short: as §1
structure (smiles),measurement,setting,value
Nc1ncnc2c1ncn2[C@@H]1O[C@H](COP(=O)(O)OP(=O)(O)NP(=O)(O)O)[C@@H](O)[C@H]1O [adenylyl imidodiphosphate],NP40-soluble protein abundance,KIAA0319L; concentration: 1mM,1.01 ± 0.014
same,NP40-soluble protein abundance,KIAA0319L; concentration: 2mM,1.03 ± 0.033
same,NP40-soluble protein abundance,KIAA0319L; concentration: 4mM,0.977 ± 0.025
same,NP40-soluble protein abundance,KIAA0319L; concentration: 6mM,0.969 ± 0.034
same,NP40-soluble protein abundance,KIAA0319L; concentration: 8mM,0.976 ± 0.017
same,NP40-soluble protein abundance,KIAA0319L; concentration: 10mM,0.9945 ± 0.0054
same,NP40-soluble protein abundance,NUFIP2; concentration: 1mM,1.11 ± 0.029
same,NP40-soluble protein abundance,NUFIP2; concentration: 2mM,1.22 ± 0.066
same,NP40-soluble protein abundance,NUFIP2; concentration: 4mM,1.24 ± 0.023
same,NP40-soluble protein abundance,NUFIP2; concentration: 6mM,1.26 ± 0.14
same,NP40-soluble protein abundance,NUFIP2; concentration: 8mM,1.27 ± 0.14
same,NP40-soluble protein abundance,NUFIP2; concentration: 10mM,1.37 ± 0.12
same,NP40-soluble protein abundance,PINX1; concentration: 1mM,1.15 ± 0.053
same,NP40-soluble protein abundance,PINX1; concentration: 2mM,1.27 ± 0.034
same,NP40-soluble protein abundance,PINX1; concentration: 4mM,1.36 ± 0.09
same,NP40-soluble protein abundance,PINX1; concentration: 6mM,1.51 ± 0.057
same,NP40-soluble protein abundance,PINX1; concentration: 8mM,1.59 ± 0.083
same,NP40-soluble protein abundance,PINX1; concentration: 10mM,1.8 ± 0.079
same,NP40-soluble protein abundance,TTF1; concentration: 1mM,0.967 ± 0.024
same,NP40-soluble protein abundance,TTF1; concentration: 2mM,0.963 ± 0.024
same,NP40-soluble protein abundance,TTF1; concentration: 4mM,0.957 ± 0.025
same,NP40-soluble protein abundance,TTF1; concentration: 6mM,0.96 ± 0.046
same,NP40-soluble protein abundance,TTF1; concentration: 8mM,0.912 ± 0.02
same,NP40-soluble protein abundance,TTF1; concentration: 10mM,0.949 ± 0.045
same,NP40-soluble protein abundance,UniProt Q147X3|Q147X3-2; concentration: 1mM,0.992 ± 0.016
same,NP40-soluble protein abundance,UniProt Q147X3|Q147X3-2; concentration: 2mM,0.971 ± 0.025
same,NP40-soluble protein abundance,UniProt Q147X3|Q147X3-2; concentration: 4mM,1.01 ± 0.059
same,NP40-soluble protein abundance,UniProt Q147X3|Q147X3-2; concentration: 6mM,1.03 ± 0.046
same,NP40-soluble protein abundance,UniProt Q147X3|Q147X3-2; concentration: 8mM,0.99 ± 0.023
same,NP40-soluble protein abundance,UniProt Q147X3|Q147X3-2; concentration: 10mM,1 ± 0.025
